Vaccinia Venus = vaccinia inhibition (Venus reporter). Vaccinia virus Venus reporter expression, fluorescence. Potency, µM (doses to about 36.5 µM), for the others: at the top dose activity change, negative = inhibition, actives largely listed as inhibitors. actives 0.46% (n = 330,000). AID 720580; calls by dose curve; tested in A549 cells; also: nearly all actives have a fitted effect of over 30% in size
AMA1 RON2 block = inhibitors of Plasmodium falciparum AMA1-RON2 interaction | Potency, µM (doses to about 58.2 µM), without a hit: top-dose activity change, negative = inhibition, hits mostly inhibitors | AID 720542 | actives 0.2% (n = 360,000) | AlphaScreen AMA1-biotinylated RON2 peptide binding;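 also: 0% = vehicle wells and -100% = peptide control; nearly all actives have a fitted effect of over 45% in size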
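AMA1 (3D7) with his tag at 25 nM final met compounds first, then biotinylated RON2 peptide at 25 nM; detection used donor plus acceptor beads, 10 µg/mL apiece, read by AlphaScreen after 30 min at room temperature.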
Vaccinia mCherry = vaccinia inhibition (mCherry reporter); Potency, µM (doses to about 36.5 µM), inactives show at the top dose activity change, negative = inhibition, most hits filed as inhibitors; actives 0.63% (n = 310,000); Vaccinia virus mCherry reporter infection, fluorescence; AID 720579; calls by dose curve; tested in A549 cells; also: nearly all actives have a fitted effect of over 35% in size
Pf growth 96h = inhibits malaria parasite growth, 96 h; P. falciparum luciferase reporter growth, 96 h; Potency, µM (highest dose often 28.7 µM), inactives show at the highest dose activity change, negative = inhibition, actives largely listed as inhibitors; actives 6.9% (n = 320,000); AID 504834
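Luminescence readout: decreased luciferase signal marks inhibited growth of reporter-expressing P. falciparum in infected red cells (2% hematocrit, 0.05% parasitemia final), exposed to compound two generations (96 h, 37 C, 5% CO2).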
Pf growth 48h = inhibits P. falciparum growth in the first generation, 48 h; P. falciparum luciferase growth in erythrocytes, 48 h; actives 5.9% (n = 310,000); Potency, µM (doses to about 28.7 µM), without a hit: at the highest dose activity change, negative = inhibition, usual class: inhibitors
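Firefly luciferase activity from engineered P. falciparum reports growth; inhibitors lower the luminescent signal. Cultures contained 2% hematocrit erythrocytes at 0.1% final parasitemia.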
An asterisk follows results filed as active; i = inactive; ? = inconclusive; · = no result given; [ ] = dose if it differs, or a comment. Sampled rows, rich in hits. Any-hit rate of the full collection: about 8.7%. Unless noted, calls follow the shape of the dose curve; as a rule, active = well fitted curve in the direction sought with a large enough effect; inconclusive = small, poorly fitted or top-dose-only effect, or another doubt; inactive = no such curve, though single readings can be large; an effect the other way counts as inactive or inconclusive. Unless noted, % is scaled to controls: 0 for no effect and ±100 for the full control effect; potency is read from the fitted curve at half-maximal effect.

SMILES	Vaccinia Venus	AMA1 RON2 block	Vaccinia mCherry	Pf growth 96h	Pf growth 48h
Cc1ccc(-c2[nH]c3ccccc3c2SCCNC(=O)c2ccc(S(=O)(=O)N3CCOCC3)cc2)cc1	?	-4%	?	8.3µM*	?
O=C(Nc1ccccc1Br)C1CCCN(S(=O)(=O)c2cccc3nsnc23)C1 (stereo not given)	-7%	·	-21%	·	·
Cc1cc(N2CCN(c3ccccc3)CC2)n2nnnc2n1	-7%	5%	-17%	-5%	8%
COc1cc(OC)c(NC(=O)C2CCN(S(=O)(=O)c3ccc4c(c3)oc(=O)n4C)CC2)cc1Cl	-5%	·	-1%	·	·
COCc1cccc(C2=CC(=O)C[C@H](c3ccc(F)cc3)C2)c1	-17%	8%	-15%	?	2.3µM*
CN1CCN(C(c2cccc(Br)c2)c2sc3nc(-c4ccco4)nn3c2O)CC1 (stereo not given)	-6%	·	-6%	·	·
Cc1ccc2c(=O)cc(C(=O)Nc3ccc(S(=O)(=O)N4CCCCC4C)cc3)oc2c1C (stereo not given)	2%	·	10%	·	·
COc1ccc(NC(=O)C2CCCN(S(=O)(=O)c3ccc(Cl)cc3)C2)cc1 (stereo not given)	-7%	·	-5%	·	·
CC(=O)N1CCN(Cc2nc3cc(NC(=O)C4CCCCC4)ccc3n2C)CC1	·	13%	·	1.9µM*	-23%
COC(=O)c1ccc(NC(=O)C(c2ccccc2)N2Cc3ccccc3C2=O)cc1 (stereo not given)	-13%	·	-4%	·	·
COc1cc(C)c(CN2CC=C(c3ccc(F)cc3)CC2)cc1C	-9%	?	i	12µM*	40%
COc1cc(CNC(=O)c2ccccc2NC(=O)C2=C(C)OCCS2)cc(OC)c1OC	·	-9%	·	?	13µM*
CCC(=O)Nc1ccc(C(=O)CSc2nnc(-c3ccc(NS(C)(=O)=O)cc3)n2C)cc1OC	-8%	3%	-10%	0.47µM*	-19%
CO[C@H]1[C@H](NC(=O)c2ccco2)c2ccccc2C12CCN(Cc1cnc(N(C)C)s1)CC2	-1%	·	-5%	·	·
Cc1ccc(CCN2CC(C(=O)NCCN3CCOCC3)CC2=O)cc1 (stereo not given)	-7%	-5%	·	12µM*	13%
CCOC(=O)c1nnn(CC(=O)N2N=C(c3ccccc3)CC2c2ccccc2)c1C(=O)OCC (stereo not given)	-9%	0%	-8%	?	12µM*
COc1cccc(CNC(=O)C2CCN(S(=O)(=O)N3CCC(C)CC3)CC2)c1	-12%	-13%	i	13µM*	22%
Cn1c(=O)n(CCc2ccccc2)c(=O)c2c1nc1n2CCN1Cc1ccco1	-11%	-13%	-1%	5.2µM*	8.3µM*
COc1cccc(O)c1O	39%	·	6%	·	·
CCOC(=O)c1ccccc1NC(=O)c1cn(CC(C)C)c(=O)c2cc(OC)c(OC)cc12	-20%	·	?	·	·
CCCCOc1ccc(-c2nn(-c3ccccc3)cc2C2NC(=O)NC(C)=C2C(=O)OCC)cc1 (stereo not given)	-21%	·	-12%	·	·
CCOc1ccccc1NC(=O)N(Cc1ccc(F)cc1)C1CCN(CC)CC1	-20%	·	-26%	·	·
Cc1ccc(-c2nc(CN(C)C3CCOCC3)c(C)o2)s1	·	24%	·	?	38%
Cc1cc2nnc(SCC(=O)Nc3cc(S(=O)(=O)N4CCOCC4)ccc3Cl)n2c2ccccc12	?	9%[2.32 µM]	?	7.4µM*	5.2µM*
COc1ccc(OC)c(N=c2ssnc2Cl)c1	-7%	-3%	-11%	1.7µM*	22%
SMILES	Vaccinia Venus	AMA1 RON2 block	Vaccinia mCherry	Pf growth 96h	Pf growth 48h
Cc1ccccc1C(=O)NC1CCN(CC(=O)Nc2ccccc2Cl)CC1	·	-1%	·	0.93µM*	-13%
COc1ccc(OC)c(-c2cn(S(=O)(=O)c3ccccc3)nc2N)c1	·	-7%	·	15µM*	·
Nn1c(SCC(=O)Nc2cccc(C(F)(F)F)c2)nncc1=O	-7%	50%	-13%	-1%	?
COc1ccc(-n2ccnc(NCc3ccc(Cl)cc3)c2=O)cc1	-19%	·	-2%	·	·
O=C(NC[C@@H]1CCCN2CCCC[C@H]12)c1cnn(-c2nccc(-c3ccco3)n2)c1C1CC1	8%	·	-7%	·	·
COc1ccc(Cl)cc1NC(=O)Cn1ccn(-c2cc(C)cc(C)c2)c(=O)c1=O	-27%	·	-27%	·	·
Cc1ccc(C)c(Nc2nnc(-n3nc(C)cc3C)c3ccccc23)c1	-12%	·	-13%	·	·
Cc1sc2nc(C3CC3)nc(NCCNS(=O)(=O)c3ccccc3)c2c1C	-12%	-4%	-18%	-12%	9.3µM*
O=S(=O)(c1cccc(-c2nnc(SCc3ccc(Cl)cc3)o2)c1)N1CCCCC1	-27%	1%	·	10%	·
c1ccc(CCNc2ncnc3scc(C4COc5ccccc5O4)c23)cc1 (stereo not given)	·	?	·	15µM*	·
Cc1ccc(NC(=O)c2ccccc2NS(=O)(=O)c2ccc(F)cc2)cc1S(=O)(=O)N1CCCCC1	?	-3%[11.6 µM]	?	12µM*	13µM*
CCOc1ccc(N2C(=O)CC(N3CCN(c4ccccc4OC)CC3)C2=O)cc1 (stereo not given)	·	1%	·	2.6µM*	2.9µM*
CCC(C)c1ccc(C2C3=C(Nc4nc(N)[nH]c(=O)c42)c2ccccc2C3=O)cc1 (stereo not given)	·	-1%	·	?	-17%
O=C(NCCc1ccccc1)C(c1ccncc1)N(C(=O)c1csnn1)C1CC1 (stereo not given)	·	2%	·	12µM*	-17%
CCCCSc1nnc(-c2c[nH]c3ccccc23)n1C	-24%	33%	-14%	?	·
COC(=O)c1ccc(C23CC4(C2)[C@H](CN(CC2CCCCC2)[C@@H]4c2ccccc2)C3c2ccc(Cl)nc2)cc1 (stereo not given in full)	-9%	1%	-3%	9.3µM*	9.3µM*
CCCCOc1ccc(C(=O)N/C(=C\c2cccc([N+](=O)[O-])c2)C(=O)OCCC)cc1	0%	-4%	i	1.7µM*	?
O=C(Nc1ccc(C(=O)O)cc1)/C(=C\c1ccco1)NC(=O)c1ccccc1	-6%	-5%	-11%	9.3µM*	-8%
COc1ccc2c(c1)[C@H]1[C@H](CO2)[C@H](c2ccccc2)[C@]2(C)C(=O)Nc3cc(Cl)ccc3C(=O)N12	?	-26%	-9%	1.9µM*	5.2µM*
Cc1ccc2c(Cl)c(C(=O)NCC(c3ccco3)N3CCCC3)sc2c1 (stereo not given)	·	-5%	·	?	?
COCc1nnc(NS(=O)(=O)c2ccc(C)cc2)s1	-7%	-10%	-14%	33%	19%
COC(=O)C1=CN(Cc2ccccc2)C=C(C(=O)OC)C1c1ccc(OC)c(OC)c1	·	-2%	·	0%	?
COc1ccc(OC)c(NC(=O)c2nnn(Cc3ccccc3C)c2N)c1	·	-6%	·	?	12µM*
CCCCSc1nnc2n(CCc3ccccc3)c(=O)c3c4c(sc3n12)COC(C)(C)C4	-16%	39%	·	1.7µM*	-6%
Cc1ccccc1-c1cc2nccc(-c3cc(Cl)ccc3O)n2n1	-4%	·	-6%	·	·

Source: PubChem BioAssay (National Center for Advancing Translational Sciences (NCATS))
